From PubChem
KDM5B inhibitor: Primary screen for KDM5B Histone Demethylases FDH-coupled qHTS | Lysine-specific demethylase 5B (Homo sapiens), Q9UGL1 | KDM5B demethylase, FDH-coupled NADH fluorescence (FDH is formaldehyde dehydrogenase) | Potency, µM (titrated, usually from 57.7 µM), actives largely listed as inhibitors | 2.6% of 220,000 active | AID 1347165, 2019; active = well fitted inhibition curve with a large enough effect; inconclusive = small, poorly fitted or top-dose-only effect; inactive = no such curve, though single readings can be large or run the other way; note: potency is the fitted concentration of half-maximal effect; 0% is about no effect; nearly all actives have a fitted effect of over 70% in size
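Inhibition is measured as reduced NADH fluorescence generation from FDH coupling to formaldehyde release. Truncated KDM5BΔAP at 200 nM final acts on H3K4me3 peptide (12.5 µM in substrate mix) in pH 7.5 HEPES buffer with Tween-20, 30 min, room temperature.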
IP6K1 inhibitor: Primary qHTS assay for small molecule inhibitors of Inositol hexaphosphate kinase 1 (IP6K1). IP6K1 kinase, ADP-Glo luminescence, 2 h; active compounds read low. activity change, % (series mostly up to about 58 µM). 0.81% of 140,000 active. AID 1645851, 2021. Inositol hexakisphosphate kinase 1 (Homo sapiens), Q92551; in the data active = activity change below about -25%; note: % is set by controls: 0 for no effect and ±100 for the full control effect
Target sequence (Q92551 whole entry, looked up): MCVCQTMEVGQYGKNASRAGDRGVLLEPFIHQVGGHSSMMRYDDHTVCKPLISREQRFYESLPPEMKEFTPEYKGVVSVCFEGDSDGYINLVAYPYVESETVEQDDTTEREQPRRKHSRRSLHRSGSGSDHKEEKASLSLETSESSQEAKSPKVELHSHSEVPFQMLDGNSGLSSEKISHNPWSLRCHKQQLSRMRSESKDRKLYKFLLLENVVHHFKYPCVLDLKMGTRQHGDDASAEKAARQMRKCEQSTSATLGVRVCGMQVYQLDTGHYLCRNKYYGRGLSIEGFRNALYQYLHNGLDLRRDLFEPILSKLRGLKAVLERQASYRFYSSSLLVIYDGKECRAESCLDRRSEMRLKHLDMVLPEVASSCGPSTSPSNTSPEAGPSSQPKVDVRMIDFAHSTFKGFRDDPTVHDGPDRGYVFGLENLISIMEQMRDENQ
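ADP-Glo luminescence measures ADP made by human IP6K1 during a 2 h RT reaction with ATP/IP6 (mix at 1.3 mM/130 uM); top library doses 57.5 and 19.1 uM final.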
The depositor's hits bear a star. Shown are actives, neighbours in structure and some others; about 2.8% of the full set was active somewhere.

Results for O=C(COC(=O)c1ccccc1C(=O)c1ccc(-c2ccccc2)cc1)c1ccccc1 ?
KDM5B inhibitor: inactive

Results for COc1ccc(OC)c(NC(=O)C2(CCO)CCN(c3ncccn3)C2)c1 (configuration not stated) ?
KDM5B inhibitor: inconclusive; IP6K1 inhibitor: 11

Results for O=C(Cn1ccn2nc3c(c2c1=O)CCCC3)NCc1ccc(F)cc1 ?
KDM5B inhibitor: inactive; IP6K1 inhibitor: -6

How did O=C(Nc1ccccc1F)c1ccc(-c2ccccc2)cc1 do in these assays?
KDM5B inhibitor: inactive

Results for O=C(NCc1ccc(-c2cnc3c(Oc4ccccc4)nccn23)cc1)c1ccn[nH]1 ?
KDM5B inhibitor: inconclusive; IP6K1 inhibitor: -4

What do the screens show for `CC(CCc1ccccc1)NC(=O)CSc1c2c(nc3ccc(Cl)cc13)CCCC2` (configuration not stated)?
KDM5B inhibitor: inactive

Results for CN1CCN(C(=O)c2cccc3c2NCCC3)CC12CCNC(=O)CC2 (configuration not stated) ?
KDM5B inhibitor: 25µM*; IP6K1 inhibitor: 12

How did Cc1ccc2c(c1)C(C[C@H]1CN(C(=O)C3CCCC3)CC[C@H]1CC(=O)O)=NCC2 do in these assays?
KDM5B inhibitor: inconclusive; IP6K1 inhibitor: -1

What do the screens show for `Cc1nc2ncccn2c1C(=O)N[C@H]1[C@H]2CCO[C@H]2[C@@H]1N(C)C`?
KDM5B inhibitor: 32µM*; IP6K1 inhibitor: -1

Results for CC(C)CC(=O)NCCc1ccccn1 ?
KDM5B inhibitor: inactive

How did Cc1noc(C)c1C1CCCN1Cc1cn(-c2ccccc2)nn1 (configuration not stated) do in these assays?
KDM5B inhibitor: inactive; IP6K1 inhibitor: 3

How did CC(C)CC1NC(=O)N(Cc2cc(F)cc3cccnc23)C1=O (configuration not stated) do in these assays?
KDM5B inhibitor: inactive

What do the screens show for `CN1Cc2cccn2CC1CNC(=O)c1ccoc1` (configuration not stated)?
KDM5B inhibitor: 28µM*; IP6K1 inhibitor: 15

What do the screens show for `CCCn1c(=O)[nH]c(=O)c2c1nc(-c1cccc(OC)c1OC)n2CCN1CCOCC1`?
KDM5B inhibitor: inactive

Results for COCC(=O)Nc1ccc(-c2noc([C@@H]3CCCN3Cc3cccnc3)n2)cn1 ?
KDM5B inhibitor: inactive; IP6K1 inhibitor: 12

What do the screens show for `COc1ccc(CNC(=O)c2cc3c(N4CCCC4)nc(C)cn3n2)c(OC)c1`?
KDM5B inhibitor: 28µM*; IP6K1 inhibitor: -10

How did Cc1ccc(OCc2nc(C3CCCCN3C(=O)C3CC3)no2)cc1 (configuration not stated) do in these assays?
IP6K1 inhibitor: 0

What do the screens show for `CC(C)(C)CC(=O)N[C@H]1C[C@H]2C(=O)Nc3ccc(-c4cccs4)cc3C(=O)N2C1`?
KDM5B inhibitor: 18µM*; IP6K1 inhibitor: 13

Results for COc1cccc(-c2ccn[nH]2)c1 ?
KDM5B inhibitor: inactive

Results for O=C(Nc1ccccc1)N1CCC(F)(c2nc(Cc3ccccc3)no2)CC1 ?
IP6K1 inhibitor: 21

Results for O=C(O)c1cccc(-c2ccc(F)cc2)c1 ?
KDM5B inhibitor: inactive

Results for CCOc1ccc(-c2ccnc(N3CCNC(C)C3)n2)cc1C(=O)O (configuration not stated) ?
KDM5B inhibitor: 28µM*; IP6K1 inhibitor: 4

How did COCCNc1ncccc1-c1noc([C@@H]2CCCN2Cc2ccncc2)n1 do in these assays?
KDM5B inhibitor: 28µM*; IP6K1 inhibitor: 15

What do the screens show for `COc1cc(O)ccc1CN1CCn2nnc(CCC(=O)N3CCCC3)c2C1`?
KDM5B inhibitor: 14µM*; IP6K1 inhibitor: -6

How did O=C(NCCN1CCCC1)c1cc2cn(C3CC3)cc2s1 do in these assays?
KDM5B inhibitor: 10µM*; IP6K1 inhibitor: 3

Results for COc1ccc(F)cc1-c1ccc(CN2CCCCC2C(=O)NCc2ccc(C(F)(F)F)cc2)cc1 (configuration not stated) ?
IP6K1 inhibitor: 8

How did COc1cc2cc(CN3CCC[C@@H]3CO)c(-c3cccc(Cl)c3)nc2cc1OC do in these assays?
KDM5B inhibitor: 25µM*; IP6K1 inhibitor: 0

How did CCCOc1nccnc1NC1CCN(C(=O)c2cccs2)CC1 do in these assays?
KDM5B inhibitor: inconclusive; IP6K1 inhibitor: -2

Results for Cc1nnc2n1CCC(NC(=O)c1ccoc1)CC2 (configuration not stated) ?
KDM5B inhibitor: inactive; IP6K1 inhibitor: 6

How did CC1(C(=O)NCCN2CCOCC2)CCc2cnc(NCc3ccccc3)nc21 (configuration not stated) do in these assays?
KDM5B inhibitor: inconclusive; IP6K1 inhibitor: -4

What do the screens show for `COc1ccc(-c2cn3cc(C(=O)NCCCc4ccccc4)nc3s2)cc1`?
IP6K1 inhibitor: -8

How did CCn1nccc1C(=O)N1CCCCC1c1noc(COc2ccc(C)cc2)n1 (configuration not stated) do in these assays?
IP6K1 inhibitor: 4

How did Cc1cc(C)c(NC(=O)Cn2c(=O)n(Cc3ccccc3)c(=O)c3c(C)c(C(=O)N(C)C)sc32)c(C)c1 do in these assays?
KDM5B inhibitor: inactive; IP6K1 inhibitor: 23

What do the screens show for `COCCOc1ncccc1-c1noc([C@@H]2CCCN2Cc2ccc(CO)o2)n1`?
KDM5B inhibitor: inconclusive; IP6K1 inhibitor: -12

What do the screens show for `Cc1ccc(CCNC(=O)c2cc3n(n2)CC(c2ccc4c(c2)OCO4)OC3)cc1` (configuration not stated)?
KDM5B inhibitor: 25µM*; IP6K1 inhibitor: 21

How did COC(=O)/C(C#N)=C\c1cc(OC)c(OC)cc1Br do in these assays?
KDM5B inhibitor: inactive

Results for COc1ccc(F)cc1-c1cccc(C(=O)NCCNC(=O)Nc2ccccc2)c1 ?
IP6K1 inhibitor: -5

How did COc1cccc(OC)c1OCc1cc(-c2ccco2)on1 do in these assays?
KDM5B inhibitor: inactive

Results for COc1cccc(CNC(=O)c2ccc3nnc(-c4ccc(Cl)cc4)n3c2)c1 ?
IP6K1 inhibitor: 3

How did Cc1oc2ccn(Cc3ccc(F)cc3)c(=O)c2c1C(=O)N1CCN(c2ccccn2)CC1 do in these assays?
KDM5B inhibitor: 22µM*; IP6K1 inhibitor: 12

What do the screens show for `O=C(Nc1cccc(F)c1)N1CCc2c(c3ccccc3n2CC2CC2)C1`?
KDM5B inhibitor: 22µM*; IP6K1 inhibitor: -6

Results for Cc1ccccc1-c1cc2c(nc1-c1ccccc1)nc(C(=O)NCCN(C)C)n2C ?
KDM5B inhibitor: inactive; IP6K1 inhibitor: 12

Results for CS(=O)(=O)N1CCC(OC2CCN(C(=O)NCc3ccc(F)cc3)CC2)CC1 ?
KDM5B inhibitor: inactive; IP6K1 inhibitor: 14

How did CN(C)C[C@@H]1CN(c2ccncn2)C[C@H]1NC(=O)c1nccc2ccccc12 do in these assays?
KDM5B inhibitor: inactive; IP6K1 inhibitor: -10

Results for Cc1cc(F)cc(CN2CCc3nc(C(=O)Nc4ccccc4)oc3CC2)c1 ?
KDM5B inhibitor: 28µM*; IP6K1 inhibitor: 12

What do the screens show for `COc1ccc(F)cc1-c1ccc(CN2CCC(NC(C)=O)C2)cc1` (configuration not stated)?
IP6K1 inhibitor: 5
